Measured values: PubChem BioAssay AID746 (The Scripps Research Institute Molecular Screening Center, 2007)
In all, about 60,000 compounds went through this assay and about 370 (0.62%) were called active. Rule as the data show it: active = inhibition above about 17%; inactive = the rest. This excerpt belongs to a sample that is enriched for actives.

molecular target: Mitogen-activated protein kinase 10 (Homo sapiens) (UniProt P53779); experiment: JNK3 kinase activity inhibitors, primary screen, biochemical, human, purified enzyme (AID 746); details: HTS, at 8 µM, stronger effect = higher value;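 also: 0% = DMSO and 100% = reference inhibitor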
Sequence (P53779 whole entry, looked up): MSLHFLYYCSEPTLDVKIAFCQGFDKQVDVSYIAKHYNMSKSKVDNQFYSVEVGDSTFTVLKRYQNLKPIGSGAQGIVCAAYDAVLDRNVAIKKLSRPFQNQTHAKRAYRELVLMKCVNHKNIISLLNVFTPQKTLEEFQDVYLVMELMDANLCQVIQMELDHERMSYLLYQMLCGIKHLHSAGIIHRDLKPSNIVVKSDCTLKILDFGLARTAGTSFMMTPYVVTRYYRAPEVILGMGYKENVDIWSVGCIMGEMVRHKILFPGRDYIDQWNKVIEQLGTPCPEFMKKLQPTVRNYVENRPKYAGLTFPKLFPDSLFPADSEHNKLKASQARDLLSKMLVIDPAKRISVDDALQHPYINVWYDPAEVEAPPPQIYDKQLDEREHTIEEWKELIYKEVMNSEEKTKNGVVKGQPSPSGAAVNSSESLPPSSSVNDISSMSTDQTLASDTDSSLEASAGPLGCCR

inhibition, inactive:
CCOc1ccc(CCNC(=O)C2CCN(c3ccc(N4CCOCC4)nn3)CC2)cc1OCC -3.01%
CCn1c(SCCC(C)C)nnc1-c1c[nH]c2ccccc12 2.85%
CC1=C(C(N)=O)C(c2ccc3c(c2)OCO3)n2nc(-c3cccc(C)c3)nc2N1 (stereo not given) 5.86%
Cc1cccc(NC(=O)CSC(N)=O)c1C -3.12%
NC(=O)CCCC1=NS(=O)(=O)c2ccccc2N1 11.7%
O=C(NCc1ccco1)c1ccc(CS(=O)(=O)Cc2ccc(F)cc2)o1 2.1%
O=C(CSC1=NCCS1)Nc1nc(-c2ccccc2)cs1 0.48%
O=C1NC2(CCCCC2)N=C1c1ccccc1 0.31%
Cc1ccn2cc(-c3nonc3C)cc2c1 2.16%
O=C(OC(C(=O)NC1CCCC1)c1ccc(F)cc1)c1ccno1 (stereo not given) -3.98%
Cn1cccc1Cc1nnc(SCC(=O)NCc2ccc3c(c2)OCO3)n1CCc1ccccc1 -1.11%
CCOC(=O)c1c(NC(=O)c2cccs2)sc(C)c1C 6.19%
CCOc1ccc(NS(=O)(=O)c2ccc(OCC(=O)NCCCOC)cc2)cc1 -5.51%
COC(=O)C(CC(=O)Nc1cc(C)ccc1C)Nc1ccccc1OC (stereo not given) -2.33%
CCCOC(=O)Nc1ccccc1C(N)=O -5.47%
CC(CCc1ccccc1)NC(=O)c1ccc(Br)o1 (stereo not given) 3.4%
C=C(C)Cn1c(N2CCCC2)nc2c1c(=O)[nH]c(=O)n2C 2.48%
Cc1cc2c(=O)n(C)c(SCC(=O)c3cc4ccccc4o3)nc2s1 -3.37%
CCc1ccccc1NC(=O)c1cccs1 6.07%
COc1ccc(N2CCN(Cc3cc(=O)oc4ccc5ccccc5c34)CC2)cc1 11.2%
Nc1nnc(SCCN2C(=O)c3ccccc3S2(=O)=O)s1 -1.92%
CCN(CC)P(=O)(/C(Cl)=C\Nc1c(C)n(C)n(-c2ccccc2)c1=O)N(CC)CC 4.4%
CC1=C(C)CC2C(=O)N(c3cccc4ccccc34)C(=O)C2C1 (stereo not given) 0%
O=C(CSc1nc2c(cnn2-c2ccc(F)cc2)c(=O)[nH]1)N1CCCCCC1 1.45%
CCOc1cc(C(=O)Nc2ncccn2)cc(OCC)c1OCC -1.81%
CCCC(=O)Nc1ccc2c(c1)nc1n2CCSC1 -5.4%
NC(=O)CSc1c[nH]c2ccccc12 6.99%
CCCOc1ccc(C2c3c(oc4cc(C)c(C)cc4c3=O)C(=O)N2CCCN2CCOCC2)cc1 (stereo not given) 3.64%
COCCCn1c2nc3ccccc3nc2c2c(=O)n(Cc3ccc(Cl)cc3)c(C)nc21 3.15%
CC(C)COC(=O)C1C2C=CC3(CN(C(C)c4ccc(Br)cc4)C(=O)C13)O2 (stereo not given) -6.16%
Cc1ccc2oc(=O)c3cnn(CC(=O)N4CCCCCC4)c3c2c1 0.73%
O=C(NCCN1CCOCC1)c1c(F)c(F)c(F)c(F)c1F 7.3%
C=C1c2cc(CC)ccc2NC(=O)N1c1ccc(C)cc1 -1.58%
COc1ccc(-c2nc3n(c2Br)CCC3)cc1 -4.37%
Cn1cccc1C(=O)Nc1nccs1 3.03%
COc1ccc(OC)c(C2N(c3ccccn3)C(=O)C3CCCN32)c1 (stereo not given) 1.09%
Cc1cc(C)n(C(=O)c2ccc(S(=O)(=O)N3CCCC3)cc2)n1 5.94%
CCOC(=O)c1cc2sccc2n1Cc1ccc(C#N)cc1 4.65%
NC(=O)c1ccccc1NC(=O)c1ccccc1F 13.4%
Oc1c(C(c2cccs2)N2CCN(c3ccc(F)cc3)CC2)sc2ncnn12 (stereo not given) 1.85%
CCCCOc1ccc(C(=O)NCc2ccco2)cc1 0.41%
Cc1nc2ccccc2cc1O -3.12%
COC(=O)c1cc(C(=O)CSc2nc(C)cc(C)n2)ccc1O 1.84%
CCCC(=O)N=c1sc2cccc(F)c2n1C -1.7%
FC(F)(F)c1cc(-c2ccco2)nc(N2CCOCC2)n1 2.31%
CC(=O)c1c(C)n([O-])c2ccccc2[n+]1=O -1.64%
COc1ccc(-n2nc3c(c2NC(=O)Cc2cccc(C)c2)CS(=O)C3)cc1 (stereo not given) 1.83%
CCOC(=O)c1sc2nc(CSCC(=O)OCc3ccc(C(=O)OC)o3)[nH]c(=O)c2c1C 0.98%
COc1ccc(CCNC(=O)CCn2c(=O)oc3ccccc32)cc1OC -2.91%
Cc1cc(=O)n2c3c(cccc13)CCC2 6.82%
CCOC(=O)CNC(=O)CN1C(=O)CCSc2ccccc21 -4.85%
CS(=O)(=O)N1CCN(C(=O)Cc2ccccc2)CC1 7.69%
COc1ccccc1-c1c(C)nn2c(C)c(C(C)=O)cnc12 0.53%
CC(C)Cc1cc(C(=O)Nc2cc(Br)ccc2O)no1 -4.9%
COC(=O)c1cc(NC(=O)CN2CCC(C(N)=O)(N3CCCCC3)CC2)cc(C(=O)OC)c1 -2.8%
CCC1SC2=NCCN2C1(O)c1ccc(Cl)cc1 (stereo not given) -0.2%
Cc1cn(COC/C=C/c2ccccc2)c(=O)[nH]c1=O -1.97%
COc1ccc(NC2CC(=O)N(C)C2=O)cc1 (stereo not given) -1.99%
CC12CN(Cc3ccccc3)CC(C)(CN(Cc3ccccc3)C1)C2=NO 1.42%
Cc1nnc(NC(=O)CSc2nccn2-c2cccc(C)c2C)s1 -4.27%
CC(CN1CCCCC1)OC(=O)c1ccccc1Cl (stereo not given) 2.81%
Cc1ccsc1C(=O)OCC(=O)c1cc(C)n(CC2CCCO2)c1C (stereo not given) 1.34%
COc1ncnc2c1N=C1CC(C)(C)CC(N)=C1S2 -12.2%
COc1ccc(-c2cc(C(=O)NC(C(=O)O)C(C)C)c(C)o2)cc1OC (stereo not given) 1.2%
COC(=O)c1cc(Cl)c(NC(=O)c2ccco2)cc1OC -6.35%
CCN(c1ccccc1)S(=O)(=O)c1ccc(N)cc1 2.15%
Brc1ccc(OCCn2ccnc2)cc1 1.14%
Cc1cccc2cc(C#N)c(N3CCCC3)nc12 2.01%
O=C1C(C=NCC2CCCO2)=C(O)c2ccccc21 (stereo not given) 3.41%
CCN=C1SC(CC(=O)Nc2ccc(C)cc2)C(=O)N1CC (stereo not given) 0.86%
COc1cccc2c(=O)n(CC(=O)N3CCCCCC3)ccc12 1.14%
Nc1nonc1C(=O)NCCc1ccccc1 2.83%
CCOc1cc2c(cc1OCC)C(C(=O)O)C(c1ccc(OC)c(O)c1)N(C)C2=O (stereo not given) -0.42%
COc1cccc(OC)c1C(=O)Nc1nnc(C(C)C)s1 -2.05%
COc1ccc(O)c(C=Nc2cc(C)on2)c1 0.04%
CC(=O)c1ccc(N2C(=NC(=O)C(C)C)SC3CS(=O)(=O)CC32)cc1 (stereo not given) 3.06%
COc1ccccc1NC(=O)CSc1nnc(Cn2nnc(-c3ccccc3)n2)n1-c1ccccc1 -0.28%
COC(=O)c1[nH]c2ccccc2c1NS(=O)(=O)c1ccc(OC)cc1OC 2.86%
O=C1NC(c2ccncc2)Nc2sc3c(c21)CCCC3 (stereo not given) 4.12%
O=C(CSc1nnc(Cc2ccccc2)n1-c1ccccc1)N1CCOCC1 -3.48%
O=S(N1CCCCCC1)C12CC3CC(CC(C3)C1)C2 (stereo not given) 8.25%
CSc1nc(C)nc2c1c(=O)n(C)c(=O)n2C 4.34%
CCC(c1nnnn1C1CCCC1)N1CCN(C(=O)c2ccco2)CC1 (stereo not given) -1.42%
CCOc1ccc2nc(N3CCCN(C(=O)Nc4ccccc4C)CC3)c(C#N)cc2c1 0.49%
COC(=O)c1cc(NC2c3ccccc3C(=O)N2c2ccc(Cl)cn2)cc(C(=O)OC)c1 (stereo not given) 1.5%
Cn1cnc2c1c(=O)n(Cc1c(Cl)cccc1Cl)c(=O)n2C 2.26%
CCOc1ccccc1C1NC(=O)NC(C)=C1C(=O)OCc1ccco1 (stereo not given) 2.09%
Fc1ccc(OCc2nn3c(Cn4nnc5ccccc54)nnc3s2)cc1 -2.42%
NC(=O)C1(N2CCCCC2)CCN(C(=O)c2ccc(C#Cc3ccccc3)o2)CC1 -2.13%
O=C(Nc1nsc(-c2ccccc2)n1)c1ccncc1 1.54%
CC1CSc2nnc(CCc3ccccc3)n21 (stereo not given) 16.5%
COc1c(O)cccc1-c1nnn(CCC(=O)OCC(=O)c2ccccc2)n1 0.11%
CCn1nc(C(=O)OCC(=O)N2c3ccccc3CC2C)c2ccccc2c1=O (stereo not given) 1.01%
Cc1ccc(CNC(=O)CCCNC(=O)c2ccc(Cl)cc2)n1C 10.2%
CCc1ccccc1N(CC(=O)N1CCN(c2ccccc2F)CC1)S(C)(=O)=O 2.83%
CCOC(=O)c1ccc(COC(=O)c2cc(=O)[nH]c3ccccc23)o1 -6.13%

inhibition, active:
CCCOc1ccc(C2C(C(=O)c3ccc(C)o3)=C(O)C(=O)N2CCCn2ccnc2)cc1 (stereo not given) 42.8%
Cc1ccc2oc(=O)c3cnn(CC(=O)N4CCN(c5ccccn5)CC4)c3c2c1 37.2%
CC(=O)Oc1ccc(C(=O)Nc2nccs2)cc1 31.3%
COc1cccc(OCC(=O)Nc2ccccc2C(N)=O)c1 26.1%
